{"source": "PubChem BioAssay AID1745849", "about": "(National Center for Advancing Translational Sciences (NCATS), 2022)", "note": "In all, about 2,100 compounds went through this assay and about 320 (15%) were called active. Roughly 52% stayed inconclusive and do not appear here. Calls follow the shape of the dose curve; as a rule, active = well fitted cell-killing curve with a large enough effect; inconclusive = small, poorly fitted or top-dose-only effect, or effect the other way; inactive = flat fitted curve, though single readings scatter. The list shows a part of the results. Entries that show only a call come without a potency. Potency is read from the fitted curve at half-maximal effect.", "data": [{"assay": "Viability Counterscreen for CMV-Luciferase Assay of Inhibitors of ATXN expression; also: nearly all actives have a fitted effect of over 55% in size", "conditions": "HEK-293 CMV-luciferase cells viability, protease fluorescence, 24 h", "how_it_was_run": "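HEK-293 cells stably expressing CMV-luciferase, treated 24 hr at 37 °C with compounds (several concentrations). Viability by Gly-Phe-AFC fluorescence (25 uM final, 30 min); reporter by SteadyGlo luminescence after 5 min.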", "values": [{"smiles": "O=c1c2c(-c3ccccc3)csc2nc2c3ccccc3c(NCCN3CCOCC3)nn12", "Potency": "inactive"}, {"smiles": "COc1ccc(NC(=O)c2cc(-c3cc(Cl)ccc3OC)n[nH]2)cc1OC", "Potency": "0.398 µM (active)"}, {"smiles": "Cc1cc(NC(=O)CSc2nccn2-c2cccc(C)c2C)no1", "Potency": "inactive"}, {"smiles": "C/C(=N\\NC(=O)CSCc1ccc([N+](=O)[O-])cc1)c1ccccc1O", "Potency": "inactive"}, {"smiles": "Cc1cc(Br)ccc1NC(=O)c1cnc(N2CCN(c3ccccn3)CC2)c2ccccc12", "Potency": "inactive"}, {"smiles": "Cc1cc(/C=N/n2cnnc2)c(C)n1-c1ccc(OCc2ccc(Cl)cc2Cl)cc1", "Potency": "28.2 µM (active)"}, {"smiles": "Cc1c(CC(=O)NCCCC(=O)O)c(=O)oc2cc3c(cc12)CCC(C)(C)O3", "Potency": "inactive"}, {"smiles": "Cc1ccc(/C=C2\\SC(=S)N(CCCC(=O)NC3CCCC3)C2=O)cc1", "Potency": "inactive"}, {"smiles": "O=C(CCc1ccccc1)NNC(=O)c1cc(Cl)ccc1O", "Potency": "inactive"}, {"smiles": "C[C@@H](CN1C2=NC[C@H](Cc3ccccc3)N2C[C@H]1Cc1ccc(O)cc1)NC(=O)CCC1CCCCC1", "Potency": "17.8 µM (active)"}, {"smiles": "COc1ccc(-c2csc(NC(=O)C3CCN(c4ncnc5sc(C)c(C)c45)CC3)n2)cc1OC", "Potency": "8.91 µM (active)"}, {"smiles": "COc1ccc(CCNC2=C(Cl)C(=O)N(Cc3ccccc3)C2=O)cc1OC", "Potency": "inactive"}, {"smiles": "CCN(c1ccccc1)S(=O)(=O)c1ccc(C(=O)N(CCCN(C)C)c2nc3c(C)cccc3s2)cc1", "Potency": "28.2 µM (active)"}, {"smiles": "CN(C)C(CNC(=O)c1cccc(S(=O)(=O)N2CCN(c3ccc(F)cc3)CC2)c1)c1ccccc1", "note": "(configuration not stated)", "Potency": "inactive"}, {"smiles": "COc1ccc(CNC(=O)CSc2nc(-c3ccccc3)cc(-c3cccs3)c2C#N)cc1", "Potency": "inactive"}, {"smiles": "CC(C)N(C(=O)COC(=O)c1ccccc1C(=O)c1ccc(Cl)c([N+](=O)[O-])c1)C(C)C", "Potency": "inactive"}, {"smiles": "CCOC(=O)c1c(NC(=O)C(Sc2ccccc2)c2ccccc2)sc(C(=O)N(C)C)c1C", "note": "(configuration not stated)", "Potency": "inactive"}, {"smiles": "CCCCn1c2ccc(F)cc2c2nnc(NN)nc21", "Potency": "14.1 µM (active)"}, {"smiles": "O=C(Nc1ccc2c(c1)CCC2)C1CCN(c2c3c(nc4ncnn24)CCC3)CC1", "Potency": "inactive"}, {"smiles": "Cc1cc(C(=O)N/N=C/c2cc(Br)ccc2OC(=O)c2ccccc2)n[nH]1", "Potency": "inactive"}, {"smiles": "NS(=O)(=O)c1ccc(Nc2nc(-c3ccc(F)cc3)cs2)cc1", "Potency": "inactive"}, {"smiles": "O=C(Cc1ccccc1)N/N=C/c1cc(Br)cc(Br)c1O", "Potency": "inactive"}, {"smiles": "O=C(N/N=C/c1ccc([N+](=O)[O-])o1)c1ccc2c(c1)OCO2", "Potency": "17.8 µM (active)"}, {"smiles": "Cn1c(/C=C/c2ccc(Cl)cc2)c([N+](=O)[O-])c(=O)n(C)c1=O", "Potency": "12.6 µM (active)"}, {"smiles": "O=C(C1CC(=O)N(c2ccc3c(c2)OCCO3)C1)N1CCN(c2ccccc2)CC1", "note": "(configuration not stated)", "Potency": "inactive"}, {"smiles": "CCn1c2ccccc2c2cc(NC(=O)COC(=O)c3ccccc3F)ccc21", "Potency": "inactive"}, {"smiles": "CN1CCN(CC#CCn2c3ccccc3c3ccccc32)CC1", "Potency": "inactive"}, {"smiles": "CC1CCC(CN2C(Nc3ccccc3)=NC[C@@H]2Cc2ccccc2)CC1", "note": "(some centres not stated)", "Potency": "inactive"}, {"smiles": "NNC(=O)c1sc2cc(C(F)(F)F)cnc2c1-c1cccs1", "Potency": "inactive"}, {"smiles": "Cc1ccc(NC(=O)COc2ccc(/C=C3/SC(=Nc4ccccc4)N(Cc4cccnc4)C3=O)cc2)cc1", "Potency": "17.8 µM (active)"}, {"smiles": "Cc1ccc(C)c(/C=C/C(=O)c2ccccc(=O)c2O)c1", "Potency": "20 µM (active)"}, {"smiles": "CCCC[C@@H](CNC)NC[C@H](NCCCCC1CCCCC1)C(C)C", "Potency": "28.2 µM (active)"}, {"smiles": "CCC(=O)OC1(C(C)=O)CCC2C3CCC4=CC(=O)CCC4(C)C3CCC21C", "note": "(configuration not stated)", "Potency": "inactive"}, {"smiles": "COC(=O)c1c(NC(=O)c2ccc([N+](=O)[O-])o2)sc2c1CCN(C(C)C)C2", "Potency": "15.8 µM (active)"}, {"smiles": "CN(Cc1ccccc1)C(=O)c1ccc(Nc2nc(C(N)Cc3ccccc3)cs2)nc1", "note": "(configuration not stated)", "Potency": "10 µM (active)"}, {"smiles": "Oc1ccc2ccccc2c1/C=C/c1ccc2c(Br)cc(Br)c(O)c2n1", "Potency": "inactive"}, {"smiles": "C=CCOC(=O)C1=C(C)NC(SCC)=C(C#N)C1c1ccc(Cl)cc1", "note": "(configuration not stated)", "Potency": "inactive"}, {"smiles": "OC1(c2ccc(Cl)cc2)CCN(Cc2c[nH]c3ccccc23)CC1", "Potency": "inactive"}, {"smiles": "O=C(CN1C(=O)C2CCCCC2C1=O)Nc1nc(-c2ccccn2)cs1", "note": "(configuration not stated)", "Potency": "17.8 µM (active)"}, {"smiles": "COc1cccc2c1C(=N)c1c(O)c3c(c(O)c1C2=O)CC(O)(C(C)=O)CC3OC1CC(N)C(O)C(C)O1", "note": "(configuration not stated)", "Potency": "1.26 µM (active)"}, {"smiles": "CN1CCN(c2nc(-c3ccccn3)nc3ccccc23)CC1", "Potency": "inactive"}, {"smiles": "NC(=O)C1CCN(C2=C(Cl)C(=O)c3ccccc3C2=O)CC1", "Potency": "inactive"}, {"smiles": "Cc1ccc(Sc2nnc(Cc3ccccc3)c3ccccc23)cc1", "Potency": "inactive"}, {"smiles": "O=c1[nH]c(CN2CCN(c3ncccn3)CC2)nc2c(Br)cc(Br)cc12", "Potency": "inactive"}, {"smiles": "Cc1ccc(C(=O)N(CCCN(C)C)c2nc3ccc(Cl)cc3s2)cc1C", "Potency": "22.4 µM (active)"}, {"smiles": "Cc1ccc(OCCn2cc(/C=N/NC(=O)c3ccncc3)c3ccccc32)cc1", "Potency": "inactive"}, {"smiles": "CC(=O)N1c2ccc(S(=O)(=O)N3CCC(C(=O)Nc4cccc(C(F)(F)F)c4)CC3)cc2CC1C", "note": "(configuration not stated)", "Potency": "inactive"}, {"smiles": "O=C(NCCc1csc(-c2cccnc2)n1)c1cccc(Cl)c1", "Potency": "inactive"}, {"smiles": "COc1ccc(/C=N/Nc2cc(N3CCCC3)nc(N3CCCC3)n2)cc1", "Potency": "2.82 µM (active)"}, {"smiles": "C(=N\\Nc1ccc2nncn2n1)/c1ccccn1", "Potency": "11.2 µM (active)"}, {"smiles": "COc1cccc(OCC(=O)Nc2cc(Cl)ccc2Oc2ccccc2)c1", "Potency": "inactive"}, {"smiles": "CCN(CC)CCn1nc2c3c(cccc3c1=O)-c1ccccc1-2", "Potency": "11.2 µM (active)"}, {"smiles": "Oc1[nH]c2ccc(Br)cc2c1N=NC(=S)N1CCOCC1", "Potency": "1.12 µM (active)"}, {"smiles": "COc1ccc(C(=O)Nn2c(SCC(=O)c3ccccc3)nc3ccccc3c2=O)cc1", "Potency": "inactive"}, {"smiles": "Cn1c(N)c(C(=O)Nc2ccc(-c3ccccc3)cc2)sc1=S", "Potency": "inactive"}, {"smiles": "O=c1ccc2ccccc2c2ccccc12", "Potency": "10 µM (active)"}, {"smiles": "CCSc1nc2ccccc2n1C(=O)/C=C\\c1ccc(OC)c(OC)c1", "Potency": "4.47 µM (active)"}, {"smiles": "CC(C)CC(=O)NC(=S)NNC(=O)c1ccc(NC(=O)C2CCCCC2)cc1", "Potency": "inactive"}, {"smiles": "COc1ccc(CCCNC(=O)C2Cc3c(-c4cccc(NC(C)=O)c4)ccnc3O2)cc1", "note": "(configuration not stated)", "Potency": "inactive"}, {"smiles": "COc1ccccc1C(=O)Nc1nc(-c2ccc(S(=O)(=O)N3CCOCC3)cc2)cs1", "Potency": "inactive"}, {"smiles": "CCOC(=O)c1c(NC(=O)COC(=O)CNC(=O)c2ccco2)sc(C)c1C", "Potency": "inactive"}, {"smiles": "Cc1cc(OCC(=O)NC(C)c2ccccc2)ccc1[N+](=O)[O-]", "note": "(configuration not stated)", "Potency": "inactive"}, {"smiles": "CCN1c2ccccc2NC2N=C(OC)C(c3ccccc3)C21", "note": "(configuration not stated)", "Potency": "12.6 µM (active)"}, {"smiles": "CN(CCc1ccccc1)c1cc2c(c3c1ccn3C)C1CCC2O1", "note": "(configuration not stated)", "Potency": "inactive"}, {"smiles": "CCOC(=O)C(CC)(CC)C(=O)/C=C/c1ccc(OC)cc1", "Potency": "inactive"}, {"smiles": "CSc1sc(-c2nnc(SCC(=O)Nc3ccc(Cl)cc3)n2C)c2c1C=CCC2", "Potency": "inactive"}, {"smiles": "Cc1ccccc1Oc1cc(NC(=O)CCCn2nc(C)c([N+](=O)[O-])c2C)cc([N+](=O)[O-])c1", "Potency": "inactive"}, {"smiles": "O=C1/C(=C/c2ccncc2)CCC/C1=C\\c1ccncc1", "Potency": "5.62 µM (active)"}, {"smiles": "CCC(=O)NC(C)c1cc(Cl)c2cccnc2c1O", "note": "(configuration not stated)", "Potency": "inactive"}, {"smiles": "CN(C)CCNC(=O)c1cccc(-c2cnc3c(NC=O)cc(-c4cccc(C(F)(F)F)c4)cn23)c1", "Potency": "22.4 µM (active)"}, {"smiles": "Nc1ccn(C2OC(COP(=O)(O)O)C(O)C2O)c(=O)n1", "note": "(configuration not stated)", "Potency": "inactive"}, {"smiles": "Cc1ccc(C(=O)N2CCN(c3ccc(NC(=S)NC(=O)c4cccs4)cc3)CC2)cc1", "Potency": "inactive"}, {"smiles": "Cc1nc2ccccc2c(=O)n1/N=C/c1c(O)ccc2oc3c(c12)CCCC3", "Potency": "inactive"}, {"smiles": "Cc1c(C(=O)N2c3ccccc3Sc3ccccc32)cccc1[N+](=O)[O-]", "Potency": "inactive"}, {"smiles": "O=C(NC(=S)NCc1nc2ccccc2[nH]1)c1ccc(F)cc1", "Potency": "inactive"}, {"smiles": "O=C(C1CCC(CNS(=O)(=O)c2cccs2)CC1)N1CCN(c2ccc(F)cc2)CC1", "note": "(configuration not stated)", "Potency": "inactive"}, {"smiles": "CCCC(=O)NC(c1ccc(C(C)C)cc1)c1ccc2cccnc2c1O", "note": "(configuration not stated)", "Potency": "inactive"}, {"smiles": "O=C1C=C(Nc2ccccc2O)c2ccccc2C1=O", "Potency": "20 µM (active)"}, {"smiles": "NNc1nc(N)c2c(n1)-c1ccccc1CC21CCCC1", "Potency": "inactive"}, {"smiles": "c1nc(CCO[C@H]2CCCCO2)cc2cc3c(cc12)OCO3", "Potency": "inactive"}, {"smiles": "CN1CCN(c2ccc(-c3cc(NC=O)c4ncc(-c5ccc(F)c(Cl)c5)n4c3)cc2)CC1", "Potency": "inactive"}, {"smiles": "COc1ccccc1NS(=O)(=O)c1cccc(C(=O)N/N=C/c2ccc([N+](=O)[O-])o2)c1", "Potency": "10 µM (active)"}, {"smiles": "Cc1ccc(S(=O)(=O)Nc2cccc3cccnc23)cc1", "Potency": "inactive"}, {"smiles": "NC(=O)c1c(NC(=O)c2ccc(S(=O)(=O)N3CCOCC3)cc2)sc2c1CCCCC2", "Potency": "inactive"}, {"smiles": "CCOC(=O)C1CCN(c2cc3c(cc2NC(=O)c2ccccc2OCC)n(C)c(=O)n3C)CC1", "Potency": "inactive"}, {"smiles": "CCN(CC)CCCNc1nc2ccccc2c2nc(-c3ccncc3)nn12", "Potency": "15.8 µM (active)"}, {"smiles": "CN1CCN(C2Cc3cc(Cl)ccc3Sc3cc(F)ccc32)CC1", "note": "(configuration not stated)", "Potency": "inactive"}, {"smiles": "CCCCC(=O)N(C)c1c(CC)nc2c(OCc3ccc(Cl)cc3Cl)cccn12", "Potency": "inactive"}, {"smiles": "COc1ccc(CC(N)c2csc(NC(=O)c3ccccc3OC)n2)cc1", "note": "(configuration not stated)", "Potency": "inactive"}, {"smiles": "CC(C)Cn1c(/C=N/Nc2nc3ccccc3[nH]2)nc2ccccc21", "Potency": "inactive"}, {"smiles": "CCN(CC)CCNC(=O)c1ccc(NC(=O)Cc2cccc3ccccc23)cc1", "Potency": "inactive"}, {"smiles": "O=C(Nc1ccc(NC(=O)c2ccco2)cc1)c1ccc2c(c1)OCCO2", "Potency": "inactive"}, {"smiles": "Cc1ccc(OCC(=O)c2cc(C)n(Cc3cccs3)c2C)c([N+](=O)[O-])n1", "Potency": "inactive"}, {"smiles": "O=C(CSc1nnc(-c2ccccc2)o1)Nc1ccccc1F", "Potency": "inactive"}, {"smiles": "CCOc1ccccc1C(=O)Nc1ccc2nc(N3CCN(c4ncccn4)CC3)cc(C)c2c1", "Potency": "inactive"}, {"smiles": "Cc1ccc(S(=O)(=O)c2nc(NCc3ccc4c(c3)OCO4)sc2Cl)cc1", "Potency": "inactive"}, {"smiles": "O=C(CCN1C(=O)C2CC=CCC2C1=O)Nc1nc(-c2ccc(F)c(F)c2)cs1", "note": "(configuration not stated)", "Potency": "inactive"}]}]}
